Results as given in PubChem BioAssay AID743286 (National Center for Advancing Translational Sciences (NCATS), 2014).
The campaign covered roughly 1,100 compounds. About 340 (31%) were called active. About 40% were inconclusive and are not listed. Calls follow the shape of the dose curve; as a rule, active = well fitted inhibition curve with a large enough effect; inconclusive = small, poorly fitted or top-dose-only effect; inactive = flat fitted curve, though single readings scatter. Only a sample is shown.

Target: Phosphatidylinositol 5-phosphate 4-kinase type-2 alpha (Homo sapiens) (UniProt P48426)
Sequence (P48426 whole entry, looked up): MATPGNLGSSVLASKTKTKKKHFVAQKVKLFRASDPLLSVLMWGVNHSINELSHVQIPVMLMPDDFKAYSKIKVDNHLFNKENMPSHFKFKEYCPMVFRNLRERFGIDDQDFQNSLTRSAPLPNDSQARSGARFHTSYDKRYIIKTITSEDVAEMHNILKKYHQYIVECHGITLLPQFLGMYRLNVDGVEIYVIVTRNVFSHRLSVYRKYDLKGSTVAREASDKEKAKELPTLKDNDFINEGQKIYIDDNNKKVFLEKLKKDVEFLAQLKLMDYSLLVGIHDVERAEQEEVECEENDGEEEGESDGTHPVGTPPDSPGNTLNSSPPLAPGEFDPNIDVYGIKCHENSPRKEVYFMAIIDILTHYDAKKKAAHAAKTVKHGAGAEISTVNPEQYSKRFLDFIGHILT
Assay: qHTS for Inhibitors of PI5P4K: Confirmation in Primary Assay; also: nearly all actives have a fitted effect of over 65% in size
Settings: PI5P4Kalpha enzyme, ADP-Glo luminescence, 60 min; series mostly up to 76.9 µM
In short: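 PI5P4Kα with PI5P substrate in 0.038 M HEPES pH 7.4, 0.28 mM EGTA, 0.1% CHAPS, 5% DMSO; reaction started with 5 µM ATP (final), 60 min at room temperature. ADP formed read by ADP-Glo luminescence end-point.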
Potency is read from the fitted curve at half-maximal effect.

Potency, active:
N#Cc1c(NC(=O)CSc2ncnc3sccc23)oc(-c2ccco2)c1-c1ccco1 17.8 µM
CCN(CC)C(=O)COC(=O)c1cc(-c2ccco2)nc2ccccc12 12.6 µM
NS(=O)(=O)c1ccc(NC(=O)C2Cc3ccccc3CN2C(=O)c2ccco2)cc1 (configuration not stated) 14.1 µM
CC(=O)c1ccc(NC(=O)CC2Nc3cccc4cccc(c34)NC2=O)cc1 (configuration not stated) 3.98 µM
O=C(Nc1cccc(S(=O)(=O)NC2=NCCCCC2)c1)c1cc(-c2ccco2)nc2ccccc12 2.82 µM
COc1cc(C(=O)Nc2scc(-c3ccc(Br)cc3)c2C(=O)O)cc(OC)c1OC 5.62 µM
c1ccc2c(CCNc3ncnc4nc[nH]c34)c[nH]c2c1 17.8 µM
COc1cc(C(=O)Nc2scc(-c3ccccc3)c2C(=O)O)cc(OC)c1OC 12.6 µM
O=C(COc1cccc2ccccc12)Nc1ccc(Cl)cc1C(=O)O 25.1 µM
N#CC1=C2SCN(c3ccccc3)CN2C(=O)CC1c1ccccc1Cl (configuration not stated) 25.1 µM
CC(=O)c1ccc(NC(=O)c2cnn3ccccc23)cc1 3.55 µM
O=C(Nc1nnc(-c2ccc(Cl)cc2)o1)c1nc2ccccc2s1 14.1 µM
N#CC1=C2SCN(c3ccccc3)CN2C(=O)CC1c1c(Cl)cccc1Cl (configuration not stated) 22.4 µM
Cc1cccc(Nc2nc(NCc3ccco3)c3ccccc3n2)c1 35.5 µM
CCCN(C(=O)c1cccc(-n2cccc2)c1)c1c(N)n(Cc2ccccc2)c(=O)[nH]c1=O 7.08 µM
O=C1NC(c2cc(Cl)cc([N+](=O)[O-])c2O)Nc2ccccc21 (configuration not stated) 8.91 µM
O=c1[nH]c2ccccc2n2c(-c3ccccc3)nnc12 5.01 µM
O=C(Nc1nccs1)c1cc(-c2ccco2)nc2ccccc12 3.98 µM
COc1cc(C(=O)Nc2scc(-c3ccc(C)cc3)c2C(=O)O)cc(OC)c1OC 3.55 µM
O=S(=O)(Nc1nc(-c2ccccc2)cs1)c1cc(Cl)ccc1Cl 28.2 µM
Cc1csc(NC(=O)CSc2sc3c(O)cc(=O)[nH]c3c2C#N)n1 14.1 µM
OCCNc1nc(Nc2ccc(Cl)c(Cl)c2)nc2ccccc12 31.6 µM
CCn1c(SCc2nc3sc(C(=O)O)c(C)c3c(=O)[nH]2)nc2ccccc21 12.6 µM
Oc1cc2c(cc1C(c1ccc(Cl)c(Cl)c1)N1CCCC1)OCO2 (configuration not stated) 12.6 µM
CCOC(=O)C1CCCN(C(=O)c2cc(-c3ccco3)nc3ccccc23)C1 (configuration not stated) 3.16 µM

Potency, inactive:
COc1ccc2[nH]c(=O)c(CN(Cc3nnnn3Cc3ccco3)C3CCCCC3)cc2c1
Cc1cccc(C2Nc3ccccc3C(=O)N2c2ccc(F)cc2)n1 (configuration not stated)
Clc1ccc2nc(-c3ccco3)c(Cc3ccccc3)n2c1
NC(=O)c1c(NC(=O)CN2CCCC2)sc2c1CCCC2
COc1ccc(C(=O)NC(CCSC)C(=O)N2CCCCCC2)cc1 (configuration not stated)
Cc1ccc2cc(CCl)c(Cl)nc2c1
O=C(Nc1nnc(COc2ccc(Cl)cc2)s1)c1cccs1
C[C@H](NC(=O)c1nc[nH]c1C(=O)N[C@@H](C)C(=O)OC(C)(C)C)C(=O)OC(C)(C)C
O=C(c1cc(-c2ccco2)nc2ccccc12)N(Cc1nnc(-c2ccc(Cl)cc2)o1)C1CC1
Cc1cc(NS(=O)(=O)c2ccc(NC(=O)COc3ccc(Br)cc3)cc2)nc(C)n1
COc1ccc(C(=O)N2CCC2(C)C(=O)O)cc1F (configuration not stated)
COCc1c(C(=O)N2CCc3ccccc32)oc2ccccc12
CCCCc1c(Cc2ccccc2)ncn1CCc1ccccc1OC
S=C(NCc1ccccc1)N1CCc2ccccc2C1
Cc1cc(NC(=O)CN2CCN(C)CC2)no1
CCO[C@@H]1OC(C(=O)NCc2ccccc2)=C[C@H](C(C)(C)C)[C@H]1CCCO
O=C(Cn1cnc2c(OCc3ccccc3)ncnc21)NCc1nc2ccccc2[nH]1
O=S(=O)(c1ccc(Br)cc1)N1CCCc2ccccc21
CC1CCCCN1C(=O)Cn1cnc2cc([N+](=O)[O-])ccc2c1=O (configuration not stated)
CN(Cc1ccccc1)C(=O)c1csc([C@H]2C[C@H](O)[C@@H](CO)O2)n1
O=C(CSc1ncnc2sc3c(c12)CCC3)N1CCOCC1
Cc1cc(C)c2c(N)c(C(=O)Nc3c(C)n(C)n(-c4ccccc4)c3=O)sc2n1
CC(C)Sc1nc(N2CCOCC2)c2c(c1C#N)CC(C)(C)N(C)C2
COc1cccc2c1C(=O)C[C@]1(CCCC[C@@H]1C)O2
COc1ccc(C(C(=O)NC2CCCC2)N(C(=O)c2snc(C(N)=O)c2N)c2cccc(O)c2)cc1 (configuration not stated)
CC(C)(C)NC(=O)C(c1ccc(C#N)cc1)n1c(=O)c(-c2ccco2)nc2ccccc21 (configuration not stated)
COc1cccc(CNS(=O)(=O)c2ccccc2Br)c1OC
